In the library only some 11% were active in any assay of this set; here they are far more common.
AMA1-RON2 inh – qHTS for Inhibitors of AMA1-RON; Towards Development of Antimalarial Drug Lead: Primary Screen | Plasmodium falciparum AMA1 (3D7) - RON2 peptide interaction | AlphaScreen AMA1-biotinylated RON2 peptide binding | Potency, µM (series often up to 58.2 µM), most hits filed as inhibitors | 360,000 compounds, 0.2% hits; note: nearly all actives have a fitted effect of over 45% in size
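AMA1 (3D7) with his tag at 25 nM final met compounds first, then biotinylated RON2 peptide at 25 nM; detection used donor plus acceptor beads, 10 µg/mL apiece, read by AlphaScreen after 30 min at room temperature.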
AmpC inh no detg – qHTS Inhibitors of AmpC Beta-Lactamase (assay without detergent); P00811; AmpC nitrocefin hydrolysis, absorbance 480 nm, 0.0001% Triton; Potency, µM (top dose mostly 57.1 µM), actives largely listed as inhibitors; 330,000 compounds, 0.52% hits; AID 485341, 2010; note: nearly all actives have a fitted effect of over 20% in size
Target sequence (P00811 whole entry, looked up): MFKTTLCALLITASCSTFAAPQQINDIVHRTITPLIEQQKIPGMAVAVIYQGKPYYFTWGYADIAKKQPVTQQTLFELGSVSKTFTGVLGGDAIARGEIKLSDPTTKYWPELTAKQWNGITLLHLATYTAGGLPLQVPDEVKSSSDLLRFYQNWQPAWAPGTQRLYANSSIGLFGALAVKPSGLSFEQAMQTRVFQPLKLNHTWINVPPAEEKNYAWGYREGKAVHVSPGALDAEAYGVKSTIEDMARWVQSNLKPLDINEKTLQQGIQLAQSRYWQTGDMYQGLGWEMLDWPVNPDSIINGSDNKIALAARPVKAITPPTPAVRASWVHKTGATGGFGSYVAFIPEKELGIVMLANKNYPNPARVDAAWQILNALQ
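AmpC (5.3 nM in the dispensed reagent) in 20 mM phosphate pH 7.0 with 0.01% (detergent screen) or 0.0001% Triton X-100 was preincubated with compounds for 15 min at room temperature. Nitrocefin was then added from an 800 uM solution, and hydrolysis was followed at 480 nm.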
AmpC detergent – qHTS Inhibitors of AmpC Beta-Lactamase (assay with detergent); P00811; Potency, µM (titrated, usually from 114 µM), hits mostly inhibitors; AID 485294, 2010; 370,000 compounds, 0.041% hits; AmpC hydrolysis of nitrocefin, absorbance 480 nm, 0.01% Triton; note: nearly all actives have a fitted effect of over 25% in size
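20 mM phosphate pH 7.0 + 0.01% (detergent screen) or 0.0001% Triton X-100; 5.3 nM AmpC reagent; cpd preinc 15 min RT; nitrocefin (800 uM stock) to start; A480 q20 s × 4 min; Activity was normalised to no-enzyme and no-compound control wells.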
Pf growth 48h – Primary qHTS for delayed death inhibitors of the malarial parasite plastid, 48 hour incubation. P. falciparum luciferase growth in erythrocytes, 48 h. 310,000 compounds, 5.9% hits. Potency, µM (top dose mostly 28.7 µM), actives largely listed as inhibitors. AID 504832, 2011
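Erythrocytes infected with P. falciparum carrying an integrated firefly luciferase reporter (2% hematocrit, 0.1% parasitemia final) were exposed to compounds in RPMI 1640 with 0.5% Albumax at 37 C, 5% CO2. Growth inhibition was scored as reduced luminescence.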
Pf growth 96h – Primary qHTS for delayed death inhibitors of the malarial parasite plastid, 96 hour incubation; P. falciparum luciferase reporter growth, 96 h; Potency, µM (top dose mostly 28.7 µM), actives largely listed as inhibitors; 320,000 compounds, 6.9% hits; AID 504834, 2011
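Two parasite generations (96 h, 37 C, 5% CO2) of compound exposure in infected erythrocytes (0.05% parasitemia, 2% hematocrit). Luciferase-reporter P. falciparum; decreased luminescence indicates inhibited growth, aimed at apicoplast-acting delayed death.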
HCV inh – qHTS Assay for Inhibitors of Hepatitis C Virus (HCV); AID 651820, 2012; Huh7.5.1 HCVcc-Cre infection, luciferase reporter, 44 h; Potency, µM (series often up to 41.8 µM), hits mostly inhibitors; 340,000 compounds, 3.4% hits
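Luciferase read-out (15 sec integration) after a 15 min room-temperature substrate step quantifies HCVcc-Cre infection. Cells, 1,000 per well, had compound added 4 h post-plating, then virus at ~0.5 moi, and were cultured 44 h.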
Hits are given with their value; . = inactive; ? = inconclusive; / = no result given; ! = a repeat was not active; [ ] = another dose, or the depositor's remark. Calls come from the whole dose curve; as a rule, active = well fitted curve in the direction sought with a large enough effect; inconclusive = small, poorly fitted or top-dose-only effect, or another doubt; inactive = no such curve, though single readings can be large; an effect the other way counts as inactive or inconclusive.

SMILES | AMA1-RON2 inh | AmpC inh no detg | AmpC detergent | Pf growth 48h | Pf growth 96h | HCV inh
N=C(N)SCc1ccc(Cl)cc1Cl | . | . | . | ? | 10µM | 11µM
Cc1cccc(NC(=O)c2ccc(S(=O)(=O)N3CCCCCC3)cc2)n1 | . | . | . | ? | ? | ?
COc1ccc(-c2cn3cccnc3n2)cc1NC(=O)c1cccs1 | . | . | . | . | 12µM | .
Cc1nc2ccccc2c(=O)n1/N=C/c1ccccc1F | . | . | . | / | 9.3µM | .
CCc1ccc(C(=O)c2cn(CC(=O)Nc3ccc4c(c3)OCO4)c3ccc(CC)cc3c2=O)cc1 | / | / | . | / | / | /
Cc1c(NC(=O)c2ccc(Br)o2)cccc1-c1nc2ccccc2o1 | / | / | . | / | / | /
O=C(OCC(=O)N1CCCc2ccccc21)c1ccc(Cl)nc1 | . | . | . | . | . | .
Cc1ccc(SC(C)C(=O)NCCC2=CCCCC2)cc1 (stereo not drawn) | . | . | . | . | 12µM | .
Cc1ccc2cc3c(NC(=O)c4ccco4)nn(C)c3nc2c1 | . | . | . | ? | 8.28µM | ?
CCOC(=O)c1oc2ccccc2c1NC(=O)c1ccc2c(c1)OCO2 | . | . | . | . | 13µM | .
CCn1c2ccccc2c2cnc(N=CN(C)C)c(C#N)c21 | . | . | . | ? | ? | 13µM
COc1ccccc1C1CN=NC12CCCc1ccccc1C2=O (stereo not drawn) | . | . | . | 9.3µM | 17µM | .
CCOc1ccc(CCn2c(-c3ccco3)nc3ccccc3c2=O)cc1OCC | . | . | . | / | ? | 7.1µM
O=C(/C=C/c1ccco1)NC(=S)Nc1ccccc1N1CCCC1 | . | . | . | 2.6µM | . | .
Cc1cc(C)n(CC(O)Cn2ccc3ccccc32)n1 (stereo not drawn) | . | . | . | / | ? | .
O=C(Nc1ccc2oc(-c3ccccc3)nc2c1)c1cc(-n2cnnc2)ccc1Cl | . | . | . | . | . | ?
Cc1ccc(S(=O)(=O)N(Cc2ccccc2)c2ccccc2C(=O)NCc2ccco2)cc1 | . | . | . | 10µM | 5.9µM | ?
CCOC(=O)CN1N=C(c2ccc(Cl)cc2)CCC1=O | . | . | . | . | 13µM | .
COc1ccccc1N1CCN(C(c2ccccn2)c2nnnn2C2CCCCC2)CC1 (stereo not drawn) | . | . | . | 9.3µM | / | .
O=c1c2cccnc2[nH]c(=S)n1CCCN1CCN(c2ccc(F)cc2)CC1 | . | . | . | . | / | .
Cc1ccc(C)c(S(=O)(=O)c2nnn3c2nc(NC(C)C)c2sccc23)c1 | / | / | . | / | / | /
CCCCn1c(=O)n(CC(=O)NCc2ccc(C)cc2)c(=O)c2c1nc(CO)n2CCC | . | . | . | ? | 4.1µM | .
Cc1cccc(-c2nc3c4ccccc4nc(N4CCN(c5cc(C)ccc5C)CC4)n3n2)c1 | / | / | . | / | / | /
CSc1ncc(C(=O)NCc2ccc(C)cc2)c(C)n1 | / | / | . | / | / | /
c1ccc(CN2CCN(C3=Nc4cccc5cccc3c45)CC2)cc1 | ? | . | . | ? | / | ?
SMILES | AMA1-RON2 inh | AmpC inh no detg | AmpC detergent | Pf growth 48h | Pf growth 96h | HCV inh
Cc1ccc(NC(=O)Cn2c(=O)n(CCCCCC(=O)NCc3ccc(F)cc3)c(=O)c3sccc32)cc1C | / | / | . | / | / | /
CSc1ccc(C(=O)c2[nH]c(=O)[nH]c2C)cc1 | . | . | . | . | ? | 6.3µM!
CCN1CCc2c(sc(NC(=O)c3ccc(S(=O)(=O)N(C)c4ccccc4)cc3)c2C(=O)NC)C1 | . | . | . | 2.1µM | 1.5µM | ?
CCn1nc(NC(=O)c2ccco2)c2cc3cc(C)ccc3nc21 | . | . | . | . | . | ?
N#Cc1cccc(NC(=O)c2nc(-c3ccccc3)n(-c3ccccc3)n2)c1 | . | . | ? | ? | / | ?
COc1ccc(CNC(=O)Cn2c(=O)oc3ccccc32)cc1OC | . | . | . | . | / | .
CN(Cc1ccco1)C(=O)Cn1ncc2c([nH]c3ccccc32)c1=O | . | . | . | . | 9.3µM | ?
CCCCCCc1ccc(-c2ncc(N)cn2)cc1 | . | . | . | . | . | 5.6µM
O=C(Nc1ccc2c(c1)CCCN2C(=O)c1cccs1)c1ccccc1Cl | / | / | . | / | / | /
COc1ccc(CNC(=O)C2=CC(c3ccc(OC)c(OC)c3)=NS(=O)(=O)N2C)cc1 | . | . | . | . | . | .
COCCn1c(C)cc(O)c(C(c2ccccc2)N2CCN(CCO)CC2)c1=O (stereo not drawn) | / | / | . | / | / | /
Cc1cccc(C(=O)N2c3ncnn3C3(CCCCC3)[C@@H]3CCCC[C@@H]32)c1 | / | / | . | / | / | /
Oc1c(CN2CCN(c3ccccc3)CC2)cc(Br)c2cccnc12 | . | . | ? | 1.85µM | ? | ?
CC1CC(C)CN(S(=O)(=O)c2ccc(C(=O)NCc3ccco3)cc2)C1 (stereo not drawn) | . | . | . | ? | 8.28µM | ?
Cc1cc(C)n(-c2nc(NC(C)C)nc(NC(C)C)n2)n1 | . | . | . | 3.7µM | . | ?
COC(=O)c1ccc(NC(=O)CN2CCOCC2)cc1 | . | . | ? | . | . | .
COc1cc(C#Cc2c(-c3ccccc3)n(C)c3ccccc23)cc(OC)c1 | . | . | . | ? | 12µM | .[8.37 µM]
COc1ccc(CC(=O)Nc2cccc(-c3nnc(-c4ccccc4)o3)c2)cc1OC | . | . | . | ? | / | 6.3µM
O=C(NCCc1ccc(Cl)cc1)c1cccn1-c1nnc(N2CCCCC2)s1 | / | / | . | / | / | /
CCNC(=O)/C(C#N)=C/c1c(N(Cc2ccccc2)Cc2ccccc2)nc2ccccn2c1=O | . | . | . | 3.7µM | 13µM | 11µM
Cc1ccc(N(C)C(=O)Cn2ncc3c([nH]c4ccccc43)c2=O)cc1C | / | / | . | / | / | /
CCOc1ccc(-n2c(SC)nc3c(c2=O)SCC3)cc1 | . | . | . | . | ? | .
CCOc1ccc(CCNC(=O)Cn2c(-c3nonc3N)nc3ccccc32)cc1OCC | . | . | . | ? | ? | 14µM
Cc1nnc(NC(=O)CSc2ccccn2)s1 | . | . | ? | . | 13µM | .
O=C(CCCCn1c(=O)c2ccccc2n(CC(=O)Nc2ccc(F)cc2)c1=O)NCc1ccco1 | . | . | ? | 11.7µM | ? | .
CCOCCn1ccc2c(OCC(=O)Nc3cc(C(F)(F)F)ccc3Cl)cccc2c1=O | / | / | . | / | / | /

Screening results from PubChem BioAssay.
